# Source: PubChem (National Center for Advancing Translational Sciences (NCATS))
# Rows were chosen to be rich in hits. Some 8.2% of all compounds tested hit in one or more screens of this group.
# KB-V1 cytotox – KB-V1 MDR subline cytotoxicity; actives 3.4% (n = 400,000); AID 1347076; Potency, µM (series often up to 46.1 µM), hits mostly cytotoxic; KB-V1 MDR cells viability, CellTiter-Glo, 72 h; further: on the % scale 0 is the no-effect control and ±100 the full control effect; nearly all actives have a fitted effect of over 60% in size
#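 In this primary screen, KB-V1 cells overexpressing P-gp are incubated with library compounds (lowest to highest concentration) for 72 h at 37 degrees C before a luminescent ATP viability read.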
# ELG1 DNA repair – inhibitors of ELG1-dependent DNA repair in HEK293T cells. Potency, µM (top dose mostly 46.1 µM), for the others: top-dose activity change, negative = inhibition, actives largely listed as inhibitors. HEK293T ELG1-luciferase reporter, luminescence, 16 h; DNA damage induced by 5-fluorouridine. actives 2.3% (n = 330,000). AID 504467; further: on the % scale 0 is the no-effect control and ±100 the full control effect; nearly all actives have a fitted effect of over 55% in size
#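 Overnight (16 hr) co-exposure of 2,000 cells/well to 5-fluorouridine and compound at 37 °C preceded detection. Luciferase was quantified via ONE-Glo luminescence; loss of signal denotes inhibition.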
# MCF10A rereplic – DNA re-replication induction in MCF 10a cells. MCF 10A DNA re-replication, Hoechst nuclear intensity, 48 h. Potency, µM (doses to about 46.1 µM), for inactives: at the highest dose activity, positive = re-replication, actives largely listed as activators. actives 2.9% (n = 350,000). AID 624296; further: % of control where 0% means no effect; nearly all actives have a fitted effect of over 50% in size
# SW480 rereplic – DNA re-replication induction in SW480 cells; actives 1.8% (n = 340,000); AID 624297; SW480 DNA re-replication, Hoechst DNA content imaging, 48 h; Potency, µM (titrated, usually from 46.1 µM), without a hit: at the highest dose re-replication activation, usual class: activators; further: % of control where 0% means no effect; nearly all actives have a fitted effect of over 55% in size
#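 Hoechst fluorescence of nuclei (405 nm excitation, 500-530 nm emission) measured by plate-scanning imager after 48 hr compound exposure at 37 C; re-replication scored as increased number of nuclei with elevated intensity.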
# KB-3-1 cytotox – kills parental KB-3-1 adenocarcinoma cells; KB-3-1 viability, CellTiter-Glo ATP luminescence, 72 h; Potency, µM (series often up to 46.1 µM), hits mostly cytotoxic; actives 1.4% (n = 400,000); further: on the % scale 0 is the no-effect control and ±100 the full control effect; nearly all actives have a fitted effect of over 60% in size
#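 KB-3-1 parental drug-naive adenocarcinoma cells in DMEM/10% FBS, incubated 72 h at 37 C with pin-transferred compounds across a concentration series. Viability by CellTiter-Glo luminescence; concentration-response curves fitted after normalization.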
# * marks the source's active call; other numbers are inactive results; i = inactive; ? = inconclusive; . = not tested or not shown; [ ] = dose if it differs, or a comment. The call rests on the fitted dose curve; in most records, active means well fitted curve in the direction sought with a large enough effect; inconclusive means small, poorly fitted or top-dose-only effect, or another doubt; inactive means no such curve, though single readings can be large; an effect the other way counts as inactive or inconclusive. Potency means the concentration at half of the fitted maximal effect.
SMILES,KB-V1 cytotox,ELG1 DNA repair,MCF10A rereplic,SW480 rereplic,KB-3-1 cytotox
Cc1nc(SCc2nc3ccccc3[nH]2)c2oc3cc(Br)ccc3c2n1,i,18µM*,14%,8%,?
C=CCN1C(=O)NC(c2ccccc2)(C(F)(F)F)S/C1=C(\C#N)c1nnc(N2CCOCC2)n1-c1ccccc1 (centres undefined),?,-14%,21µM*,-15%,i
C[n+]1c(/C=C/c2ccc(N)cc2)sc2ccccc21,i,.,.,.,i
CCOC(=O)c1ccc(NC(=O)COc2ccccc2CNCCc2ccccc2)cc1,i,26µM*,2.3µM*,-12%,i
CCCN1CCN(CCCNC(=O)c2c(C)nn(-c3ccc(F)cc3)c2-n2cccc2)CC1,?,.,.,.,i
Cc1cc2c(cc1C)-n1nnnc1C(N1CCN(CC(=O)NC(C)C)CC1)C(=O)N2 (centres undefined),i,.,.,.,i
Cc1cc2c(c(CO)c1CCO)C(=O)[C@@H](C)[C@@H]2O,i,0%,-18%,-66%,i
Cc1nc2c3ccccc3n(Cc3ccccc3F)c2s1,?,?,15µM*,17%,i
Oc1ccc2ccccc2c1C=NNc1ccccn1,0.52µM*,.,?,7.3µM*,?
Cc1ccc(C(=O)Nc2cccc(C(F)(F)F)c2)cc1NC(=O)c1[nH]cnc1C(N)=O,?,-4%,-2%,-65%,i
CCCCNC(=O)c1cn(-c2ccc(OCC)cc2)c(=O)c2cc(OC)c(OC)cc12,i,23µM*,14%,-2%,i
Cc1ccc2[nH]c(-c3ccccc3)cc(=O)c2c1,?,?,?,?,0.29µM*
O=C(Nc1ccc(N2CCOCC2)c(Cl)c1)c1cc2ccccc2o1,?,?,13µM*,3%[9.22 µM],?
O=C(CSc1nnc(-c2ccc3c(c2)OCO3)n1-c1ccccc1)c1ccccc1,8.2µM*,1%,-3%,-2%,i
COc1ccc(-n2c(-c3ccc(Br)cc3)c[n+]3c2CCCCC3)cc1,i,5.2µM*,20%,1%,3.7µM*
COc1ccc(S(=O)(=O)N2CC(C(=O)O)Oc3ccccc32)cc1 (centres undefined),i,0%,-1%,-10%,i
Cc1cccc(-n2c(C)cc(/C=C3\C(=N)N4N=C(CC(C)C)SC4=NC3=O)c2C)c1,i,5%,1%,-3%,i
O=C(Cn1c(=O)n(-c2ccc(Cl)cc2)c(=O)c2sc3ccccc3c21)NC1CCCC1,i,.,.,.,i
CCCCC(CC)CNC(=O)Cn1c(=S)[nH]c2ncccc2c1=O (centres undefined),.,5%,.,.,.
O=C(Cc1ccc(N2CCNC2=O)cc1)N1CCCC(Nc2ccc(F)c(F)c2)C1 (centres undefined),i,2%,?,5.8µM*,7.3µM*
COC(=O)c1ccc(OCC(O)CNC2CCCC2)cc1 (centres undefined),i,-1%,0%,-1%,i
Cc1nn(C)c(C)c1NC(=O)CCl,i,?,-5%,5%,12µM*
CC1CCCN(c2nc3ccsc3c(=O)s2)C1 (centres undefined),16µM*,?,18µM*,18%,?
Cc1ccc(S(=O)(=O)N2[C@@H](CCO)OC[C@H]2C(C)C)cc1,i,.,.,.,i
Cn1nnnc1Sc1ncnc2scc(-c3ccc(Cl)cc3)c12,?,16µM*,8%,15%,?
SMILES,KB-V1 cytotox,ELG1 DNA repair,MCF10A rereplic,SW480 rereplic,KB-3-1 cytotox
CC(C)[C@H](NC(=O)c1ccccc1Cl)C(=O)OCc1cc([N+](=O)[O-])cc2c1OCOC2,21µM*,?,13%,-2%,i
Cc1cc(C(=O)N/N=C/c2ccc3c(c2)OCO3)c(C)o1,?,?,-49%,-49%,i
O=C1OC(c2ccccc2)(c2cc(Br)ccc2O)c2ccccc21 (centres undefined),?,.,?,?,i
CCOC(=O)c1sc2nc(CC(=O)OC)nc(N(C)CCc3ccccn3)c2c1C,i,-28%,-5%,0%,i
COc1ccc(-n2nnnc2/C=C\Nc2ccc(C)cc2)cc1,i,-10%,6%,-14%,i
O=C1NC(c2ccccc2)N=C2Oc3ccccc3C=C12 (centres undefined),4.1µM*,.,?,?,1.3µM*
COc1ccc(C(=O)NC(=S)NNC(=O)c2ccccc2O)cc1,?,17%,23µM*,13%,?
CCn1cc([N+](=O)[O-])c(C(=O)Nc2nc(-c3ccc(C)cc3)c(C)s2)n1,?,?,?,?,i
Cc1ccc(Cn2nnc3c(=O)[nH]c(C4CCN(S(=O)(=O)Cc5ccccc5)CC4)nc32)cc1,i,15µM*,?,?,i
O=C(Nc1ccccn1)Nc1ccccc1Cl,i,?,-3%,2%,i
COc1ccc(CN(C)C(=O)c2cc(-c3ccccc3)nc3ccc(C)cc23)c(OC)c1,?,.,.,.,18µM*
O=C(Nc1ccc2c(c1)OCCO2)c1ccc(Br)s1,13µM*,?,?,107%,18µM*
Cc1ccc(NC(=O)CCN2C(=O)NC3(CCCC3)C2=O)cc1,i,5%,-6%,-329%,i
CC(NC(=O)CCC(=O)NC(C)c1ccccc1)c1ccccc1 (centres undefined),i,0%,-3%,?,i
O=C(CNCC1CCCO1)Nc1ccccc1N1CCCCCC1 (centres undefined),6.5µM*,-3%,14%,-3%,i
O=C1NC(Cc2ccccc2)c2nc3ccc(Br)cc3c(=O)n2-c2cc(Cl)ccc21 (centres undefined),.,11%,.,.,.
CN(C)CCC(C(=O)c1ccccc1)c1ccccn1 (centres undefined),i,.,1%,0%,i
Cc1oc2c(cc(NS(=O)(=O)c3cccs3)c3ccccc32)c1C(=O)OC(C)C,i,-6%,13µM*,0%,i
Cc1ccc(CN(C)C(=O)c2c(C)nn(-c3ccccc3)c2C)cc1,i,3%,?,-10%,i
CN(C)S(=O)(=O)Oc1ccsc1C(=O)Nc1cccc(Cl)c1Cl,21µM*,-10%,13%,-2%,?
C(=NN=Cc1c[nH]c2ccccc12)c1c[nH]c2ccccc12,i,.,.,.,i
Cc1ccc(C(=O)Nc2cccc(C(=O)NCc3ccccc3)c2)cc1,4.6µM*,?,?,2%,8.2µM*
O=C(c1ccc(Cl)c(Cl)c1)N1CCC(=O)N(C(CO)Cc2ccccc2)CC1 (centres undefined),?,.,0%,-8%,i
